PubChem BioAssay
Calls of active or inactive are those of the source.

Tests used:
[1] = test system: Plasmodium falciparum Sir2 (PF13_0152, Sir2A); assay: pfSir2 binders on small-molecule microarrays, primary screen, biochemical, small-molecule microarray, 635 nm fluorescence (AID 1098); conditions: small-molecule microarray binding, fluorescence 635 nm; higher = more signal;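 also: score merges spot fluorescence intensity with its signal-to-noise ratio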
[2] = small-molecule microarray binders of probe aDKK1, primary screen, biochemical, biotinylated probe, 635/667 nm fluorescence (AID 1099); conditions: higher = more signal;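 also: score merges 667nm spot fluorescence with signal to noise across triplicate slides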
[3] = small-molecule microarray binders of probe aCHRDL2, primary screen, biochemical, biotinylated probe, 635/667 nm fluorescence (AID 1100); conditions: higher = more signal
[4] = splicing luciferase reporter signal modulators, primary screen, spliceosome inhibition project, cell-based, HEK293, splice +/- reporter (AID 1101); conditions: luminescence, 24 h, higher = more signal, called active from +8 up or from −8 down;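 also: HEK293 cells carrying a splicing-competent luciferase reporter gene; test concentration not given here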
[5] = biological target: Fibroblast growth factor 10 (Homo sapiens) (UniProt O15520); assay: FGF10 binders on small-molecule microarrays, primary screen, biochemical, small-molecule microarray, 635 nm fluorescence (AID 1102); conditions: FGF10 binding, fluorescence 635 nm, higher = more signal
[6] = test system: glycogen synthase kinase-3 (GSK3A per assay name; protocol says GSK3B); assay: GSK3 binders on small-molecule microarrays, primary screen, biochemical, small-molecule microarray, 635 nm fluorescence, GSK3A (AID 1103); conditions: small-molecule microarray binding, fluorescence 635 nm; higher = more signal; also: the record names both GSK3A and GSK3B
[7] = biological target: Epidermal growth factor receptor (Homo sapiens) (UniProt P00533); assay: EGFR binders on small-molecule microarrays, primary screen, biochemical, small-molecule microarray, 635 nm fluorescence (AID 1104); conditions: EGFR binding, higher = more signal;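 also: score merges 667 nm emission intensity with spot signal to noise over triplicate slides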
[8] = biological target: Follistatin-related protein 3 (Homo sapiens) (UniProt O95633); assay: FSTL3 binders on small-molecule microarrays, primary screen, biochemical, small-molecule microarray, 635 nm fluorescence (AID 1105); conditions: FSTL3 binding, higher = more signal;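 also: score merges emission near 667 nm and signal to noise per printed spot across three slides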
[9] = biological target: Dickkopf-related protein 1 (Homo sapiens) (UniProt O94907); assay: DKK1 binders on small-molecule microarrays, primary screen, biochemical, small-molecule microarray, 635 nm fluorescence scan (AID 1106); conditions: DKK1 binding, higher = more signal;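 also: score merges emission near 667 nm with signal to noise over three replicate slides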
[10] = test system: Inhibin beta A chain (activin A); assay: INHBA (activin A) binders on microarrays, primary screen, biochemical, small-molecule microarray, 635 nm fluorescence scan (AID 1107); conditions: small-molecule microarray binding, higher = more signal;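 also: mouse activin A protein probed at 4.33 µg/mL on printed slides; score merges bound-protein fluorescence near 667 nm with spot signal-to-noise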
[11] = test system: Human papillomavirus type 1a protein E7 (residues 44-93); assay: HPV1a E7 fragment binders on microarrays, primary screen, biochemical, small-molecule microarray, residues 44-93, 635 nm fluorescence (AID 1108); conditions: small-molecule microarray binding, fluorescence 635 nm; higher = more signal;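 also: E7 fragment applied at 1 µg/mL in TBST for 1 h at 4 C; score combines spot fluorescence with its signal to noise ratio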
[12] = modulators of HCV replicon luciferase signal, primary screen, HCV replication inhibitor project, Huh7 cells, luciferase reporter (AID 1109); conditions: 48 h, higher = more signal;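 also: huh7 hepatoma cells harbouring a luciferase neomycin HCV replicon reporter; luciferase luminescence as measure of HCV replicon replication; test concentration not given here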
[13] = biological target: Left-right determination factor 2 (Homo sapiens) (UniProt O00292); assay: LEFTY2 binders on small-molecule microarrays, primary screen, biochemical, small-molecule microarray, 635 nm fluorescence scan (AID 1110); conditions: LEFTY2 binding, higher = more signal
[14] = biological target: Calmodulin-1 (Homo sapiens) (UniProt P0DP23); assay: CALM1 binders on microarrays, EGTA buffer, profiling panel, biochemical, small-molecule microarray, Cy5-labelled CALM1 (AID 1111); conditions: Cy5-CALM1 binding fluorescence, higher = more signal;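 also: labelled calmodulin applied in Tris saline Tween buffer holding calcium plus EGTA and DTT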
[15] = biological target: Calmodulin-1 (Homo sapiens) (UniProt P0DP23); assay: calcium-bound CALM1 binders on microarrays, profiling panel, artefact control for SMM control-protein annotation, biochemical, small-molecule microarray, Cy5-labelled CALM1, plus calcium (AID 1112); conditions: Cy5-CALM1 binding fluorescence, higher = more signal;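 also: score merges spot fluorescence with signal to noise from triplicate slides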
[16] = small-molecule microarray binders of probe aWnt5a, primary screen, biochemical, biotinylated probe, 635/667 nm fluorescence (AID 1113); conditions: higher = more signal;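 also: score merges 667 nm fluorescence intensity with signal-to-noise per printed feature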
[17] = small-molecule microarray binders of probe aShh, primary screen, biochemical, biotinylated probe, 635/667 nm fluorescence (AID 1114); conditions: higher = more signal;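 also: probe is biotin-labelled aShh protein from a stem cell growth factor screen; measures binding of labelled protein to compounds printed on the slide; score merges feature fluorescence at 667 nm with signal-to-noise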
[18] = small-molecule microarray binders of probe aNog, primary screen, biochemical, biotinylated probe, 635/667 nm fluorescence (AID 1115); conditions: higher = more signal;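 also: probe is biotinylated aNog protein used at 0.15 µg/mL for 1 h at 4 C; z-score combines 667 nm fluorescence of each spot with its signal to noise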
[19] = biological target: Torsin-1A-interacting protein 1 (Homo sapiens) (UniProt Q5JTV8); assay: LAP1 binders from COS7 cell lysate, primary screen, small-molecule microarray, 635/667 nm fluorescence (AID 1116); conditions: COS7-hLAP1 lysate binding, 635 nm fluorescence, higher = more signal
[20] = biological target: Alpha-bungarotoxin (Bungarus multicinctus) (UniProt P60615); assay: alpha-bungarotoxin binders on microarray, profiling panel, artefact control for SMM control protein annotation, biochemical, small-molecule microarray, Alexa647 label, 635/667 nm fluorescence (AID 1117); conditions: alpha-BTX-A647 binding fluorescence, higher = more signal
Alpha-bungarotoxin (Bungarus multicinctus), sequence (P60615 whole entry, looked up): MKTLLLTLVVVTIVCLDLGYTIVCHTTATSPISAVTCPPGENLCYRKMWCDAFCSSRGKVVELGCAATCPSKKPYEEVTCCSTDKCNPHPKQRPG

Dickkopf-related protein 1 (Homo sapiens), sequence (O94907 whole entry, looked up): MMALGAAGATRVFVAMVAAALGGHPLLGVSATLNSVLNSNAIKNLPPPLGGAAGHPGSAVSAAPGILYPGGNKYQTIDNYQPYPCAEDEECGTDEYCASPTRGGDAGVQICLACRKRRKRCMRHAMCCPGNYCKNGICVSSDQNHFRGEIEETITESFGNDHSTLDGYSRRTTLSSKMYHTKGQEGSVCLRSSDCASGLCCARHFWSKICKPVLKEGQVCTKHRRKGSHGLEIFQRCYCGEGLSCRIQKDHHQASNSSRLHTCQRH
Epidermal growth factor receptor (Homo sapiens), sequence (P00533 whole entry, looked up): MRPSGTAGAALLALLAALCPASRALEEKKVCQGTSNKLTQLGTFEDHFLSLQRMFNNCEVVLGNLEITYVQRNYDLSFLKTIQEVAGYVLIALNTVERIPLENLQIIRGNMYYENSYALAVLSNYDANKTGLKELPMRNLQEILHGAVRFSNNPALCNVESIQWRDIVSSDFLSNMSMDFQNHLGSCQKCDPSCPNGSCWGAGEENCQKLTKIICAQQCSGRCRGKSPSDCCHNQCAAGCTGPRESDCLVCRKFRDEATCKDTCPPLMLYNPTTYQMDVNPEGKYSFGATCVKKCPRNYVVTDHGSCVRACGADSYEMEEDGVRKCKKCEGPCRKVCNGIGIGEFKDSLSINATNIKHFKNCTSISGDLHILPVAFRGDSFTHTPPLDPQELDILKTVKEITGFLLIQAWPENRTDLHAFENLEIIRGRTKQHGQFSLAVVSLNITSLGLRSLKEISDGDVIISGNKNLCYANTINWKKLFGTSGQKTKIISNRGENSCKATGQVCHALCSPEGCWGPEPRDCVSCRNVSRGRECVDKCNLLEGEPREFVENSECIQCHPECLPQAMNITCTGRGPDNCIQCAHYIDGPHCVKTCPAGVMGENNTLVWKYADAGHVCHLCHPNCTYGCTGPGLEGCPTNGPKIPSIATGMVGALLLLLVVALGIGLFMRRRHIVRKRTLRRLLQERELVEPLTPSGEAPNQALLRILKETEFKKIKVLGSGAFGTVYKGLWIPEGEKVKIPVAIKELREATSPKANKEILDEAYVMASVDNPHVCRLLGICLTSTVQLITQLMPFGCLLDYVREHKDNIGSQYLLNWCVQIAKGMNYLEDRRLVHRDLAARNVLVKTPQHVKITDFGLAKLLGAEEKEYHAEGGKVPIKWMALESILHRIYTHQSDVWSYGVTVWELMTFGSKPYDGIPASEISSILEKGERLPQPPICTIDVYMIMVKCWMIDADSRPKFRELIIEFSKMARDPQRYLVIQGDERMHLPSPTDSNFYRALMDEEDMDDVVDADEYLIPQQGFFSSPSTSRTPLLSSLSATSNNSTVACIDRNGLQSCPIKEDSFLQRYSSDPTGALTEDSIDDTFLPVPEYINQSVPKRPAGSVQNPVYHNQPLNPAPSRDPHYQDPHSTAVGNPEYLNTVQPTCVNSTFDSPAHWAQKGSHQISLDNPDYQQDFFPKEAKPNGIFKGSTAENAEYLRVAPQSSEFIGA
Fibroblast growth factor 10 (Homo sapiens), sequence (O15520 whole entry, looked up): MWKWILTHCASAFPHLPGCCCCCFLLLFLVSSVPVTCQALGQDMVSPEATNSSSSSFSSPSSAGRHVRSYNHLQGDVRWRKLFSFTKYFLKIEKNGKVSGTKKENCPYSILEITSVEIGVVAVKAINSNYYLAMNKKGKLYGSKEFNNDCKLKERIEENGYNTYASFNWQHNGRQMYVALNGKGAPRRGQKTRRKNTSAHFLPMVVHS
Follistatin-related protein 3 (Homo sapiens), sequence (O95633 whole entry, looked up): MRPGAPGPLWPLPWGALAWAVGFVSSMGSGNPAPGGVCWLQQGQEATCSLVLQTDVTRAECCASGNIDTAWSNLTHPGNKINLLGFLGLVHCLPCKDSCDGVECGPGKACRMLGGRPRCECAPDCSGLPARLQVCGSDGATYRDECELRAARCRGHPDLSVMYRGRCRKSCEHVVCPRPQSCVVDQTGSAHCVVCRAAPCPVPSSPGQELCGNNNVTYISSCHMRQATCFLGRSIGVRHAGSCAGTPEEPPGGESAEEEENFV
Left-right determination factor 2 (Homo sapiens), sequence (O00292 whole entry, looked up): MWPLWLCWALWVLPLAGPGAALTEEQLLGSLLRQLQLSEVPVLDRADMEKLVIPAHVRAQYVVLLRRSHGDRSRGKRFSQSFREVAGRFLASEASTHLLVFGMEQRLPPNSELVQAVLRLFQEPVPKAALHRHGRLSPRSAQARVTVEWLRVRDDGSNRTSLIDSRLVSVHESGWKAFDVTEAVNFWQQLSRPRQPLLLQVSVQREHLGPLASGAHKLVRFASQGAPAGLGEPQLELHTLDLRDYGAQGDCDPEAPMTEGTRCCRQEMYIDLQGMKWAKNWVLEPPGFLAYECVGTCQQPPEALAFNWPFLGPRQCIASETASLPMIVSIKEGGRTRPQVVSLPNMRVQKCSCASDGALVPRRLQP
Torsin-1A-interacting protein 1 (Homo sapiens), sequence (Q5JTV8 whole entry, looked up): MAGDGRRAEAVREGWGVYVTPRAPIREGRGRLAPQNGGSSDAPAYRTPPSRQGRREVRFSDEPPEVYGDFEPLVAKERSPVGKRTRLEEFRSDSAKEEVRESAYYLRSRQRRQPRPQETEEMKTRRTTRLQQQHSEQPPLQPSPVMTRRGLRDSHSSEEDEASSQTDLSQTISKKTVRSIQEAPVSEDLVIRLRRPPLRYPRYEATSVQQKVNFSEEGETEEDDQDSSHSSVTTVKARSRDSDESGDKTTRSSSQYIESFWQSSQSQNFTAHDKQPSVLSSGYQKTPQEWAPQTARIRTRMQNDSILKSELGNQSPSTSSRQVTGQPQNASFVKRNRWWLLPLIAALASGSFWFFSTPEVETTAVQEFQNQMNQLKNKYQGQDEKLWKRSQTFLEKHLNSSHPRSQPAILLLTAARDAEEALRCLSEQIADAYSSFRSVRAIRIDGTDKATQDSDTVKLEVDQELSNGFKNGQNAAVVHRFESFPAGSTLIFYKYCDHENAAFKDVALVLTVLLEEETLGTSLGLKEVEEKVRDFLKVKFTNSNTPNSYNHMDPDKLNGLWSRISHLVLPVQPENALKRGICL

| Structure (SMILES) | composite z-score [1] | composite z-score [2] | composite z-score [3] | z-score [4] | composite z-score [5] | composite z-score [6] | composite z-score [7] | composite z-score [8] | composite z-score [9] | composite z-score [10] | composite z-score [11] | z-score [12] | composite z-score [13] | composite z-score [14] | composite z-score [15] | composite z-score [16] | composite z-score [17] | composite z-score [18] | composite z-score [19] | composite z-score [20] |
| --- | --- | --- | --- | --- | --- | --- | --- | --- | --- | --- | --- | --- | --- | --- | --- | --- | --- | --- | --- | --- |
| Cc1ccc(S(=O)(=O)OC[C@H]2CN3[C@H](c4ccc(Br)cc4)[C@@H](C)CC[C@H]3C(=O)O2)cc1 | 0.579 | -0.285 | -0.207 | -0.649 (inactive) | 0.725 | -0.204 | -0.0807 | -0.0668 | 0.459 | 0.355 | 0.226 | -1.02 | 0.119 | 0.946 | -0.265 | -0.0462 | 0.0141 | -0.12 | 0.0859 | 0.934 |
| CCOC(=O)NN=C1C[C@@H](O)[C@@H](O)[C@@H]2[C@@H]3C(=O)N(c4cccc(Oc5ccccc5)c4)C(=O)[C@@H]3CC[C@H]12 | 0.424 | 0.104 | -0.566 | -0.652 (inactive) | 0.518 | 0.176 | 0.381 | 0.455 | 0.222 | 0.0233 | 0.731 | 0.011 | 0.404 | 0.141 | -0.141 | -0.205 | -0.388 | -0.304 | 0.129 | 0.675 |
| CCOC(=O)[C@H](Cc1ccccc1)NC(=O)CCC1CC(OC(=O)NCCc2ccc(F)cc2)CC2(CCCC(COC(=O)NCC3CCCCC3)O2)O1 (stereo not given in full) | 0.711 | -0.184 | -0.761 | -0.308 (inactive) | 1.03 | 1.24 | 0.53 | 1.2 | 1.33 | 0.0408 | 1.38 | -0.019 | 1.03 | 0.325 | -0.207 | -0.232 | -0.2 | -0.273 | 0.237 | 0.289 |
| O=C1[C@H]2[C@H]3[C@H](O)[C@H](O)CC(=NOCc4ccccc4)[C@H]3CC[C@H]2C(=O)N1Cc1ccc2c(c1)OCO2 | 0.297 | -0.208 | -0.424 | 0.889 (inactive) | 0.322 | 0.238 | 0.338 | 0.534 | 0.582 | 0.157 | -0.249 | -0.188 | 0.621 | -0.208 | -0.444 | -0.091 | -0.0553 | -0.243 | 0.336 | 0.413 |
| C[n+]1ccc(-c2ccc(CO)cc2)cc1 | -1.19 | 0.116 | 0.808 | 1.29 (inactive) | 0.747 | -0.435 | 1.51 | 1.6 | 0.953 | 2.16 | -1.04 | -0.0613 | 0.616 | 0.468 | 0.607 | -0.117 | -0.0709 | -0.329 | 0.724 | 3.86 |
| C[C@H]1COC(=O)[C@@H]2CCCN2C(=O)[C@@H](C)COC(=O)[C@H](Cc2ccccc2)NC1=O | 0.878 | -0.275 | -0.647 | 0.282 (inactive) | 0.338 | 0.727 | 0.911 | 0.511 | 0.374 | -0.372 | 0.851 | -1.34 | 0.474 | -0.099 | -0.447 | -0.124 | -0.206 | -0.3 | 0.308 | 0.158 |
